Results as given in the supplement of paper PMC10646978.
± gives the standard deviation.

Key:
Settings in all cases: modulator concentration 10 µM
[1] = tested on: RAW-Dual (murine macrophage reporter line); assay: NF-kB reporter (SEAP) activity fold change vs agonist alone; higher = enhanced NF-kB activity
Outline: (§1)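 Compound reached 10 μM final in each well by pin transfer, onto RAW-Dual murine macrophage reporter cells seeded at 50 000 per well in 384-well plates. After 1 hour at 37 °C, the cells were stimulated overnight with a PRR agonist. SEAP in the supernatant was read with QUANTI-Blue at 620 nm absorbance for NF-κB, and Lucia luciferase was read with QUANTI-Luc luminescence for IRF. Each signal was turned into fold change against the mean agonist-only control on the same plate, and two replicate plates were averaged with propagated errors.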

[2] = tested on: RAW-Dual (murine macrophage reporter line); assay: IRF reporter (Lucia luciferase) activity fold change vs agonist alone; higher = enhanced IRF activity
Outline: as §1

[3] = tested on: RAW-Dual (murine macrophage reporter line); assay: viability score (confluency relative to resting cells, overnight) (fraction); higher = more viable, active = viable (0.7 or more)
Outline: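 Overnight exposure to 10 μM final compound was carried out on RAW-Dual macrophages in 384-well plates. IncuCyte software generated two confluency masks over all wells imaged with IncuCyte. The viability score gives confluency in relation to resting cells. A compound met the cutoff if each mask exceeded 70% of resting cells.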

[4] = agonist: CpG ODN 1826 0.5 ug/mL

SMILES | NF-kB reporter [1, 4] | NF-kB reporter ([1]; agonist: LPS 0.1 ug/mL) | NF-kB reporter ([1]; agonist: MPLA […]) | IRF reporter ([2]; agonist: 3'3'-cGAMP 10 ug/mL) | IRF reporter ([2]; agonist: LPS 0.1 ug/mL) | IRF reporter ([2]; agonist: MPLA […]) | viability score [3]
COc1ccc(C(=O)Nc2ccc(Br)c(C)c2)cc1 | 1.03 ± 0.089 | 1.1 ± 0.088 | 1.1 ± 0.038 | 0.767 ± 0.029 | 1.01 ± 0.098 | 1.2 ± 0.14 | 1 (active)
COC(=O)C1=C(C)NC(C)=C(C(=O)OC(C)(C)CN(C)CCC(c2ccccc2)c2ccccc2)C1c1cccc([N+](=O)[O-])c1.Cl (centres undefined) | 0.167 ± 0.023 | 0.807 ± 0.17 | 1.98 ± 1 | 0.132 ± 0.0065 | 1.69 ± 0.37 | 2.85 ± 0.23 | 0.96 (active)
Br.Fc1ccc(-c2csc(Nc3ccc4c(c3)OCO4)n2)cc1 | 0.871 ± 0.076 | 0.946 ± 0.066 | 1.02 ± 0.038 | 0.315 ± 0.022 | 1.03 ± 0.076 | 1.29 ± 0.12 | 0.999 (active)
O=C(CN1CCN(c2ccccc2F)C1=O)N1CCCC(Oc2cnccn2)C1 (centres undefined) | 0.831 ± 0.039 | 0.931 ± 0.075 | 1.08 ± 0.062 | 1.02 ± 0.053 | 1.26 ± 0.27 | 1.37 ± 0.47 | 0.965 (active)
CC(=O)OC1(C(C)=O)CCC2C3C=C(C)C4=CC(=O)CCC4(C)C3CCC21C (centres undefined) | 1.18 ± 0.088 | 1.08 ± 0.054 | 1.21 ± 0.026 | 1.04 ± 0.069 | 0.875 ± 0.1 | 0.986 ± 0.14 | 0.995 (active)
CC(=O)Nc1c(-c2ccc3ccccc3c2)nc2ccccn12 | 1.37 ± 0.33 | 0.942 ± 0.079 | 1.07 ± 0.11 | 0.949 ± 0.032 | 1.14 ± 0.15 | 1.16 ± 0.14 | 0.995 (active)
CC1(C)Cc2ccccc2C(=C(C#N)C#N)N1 | 1.01 ± 0.08 | 0.912 ± 0.068 | 1.06 ± 0.1 | 1.03 ± 0.041 | 1.33 ± 0.2 | 1.5 ± 0.34 | 1.01 (active)
C=CCNC1=C2C[C@@H](C)C[C@H](OC)[C@H](O)[C@@H](C)/C=C(\C)[C@H](OC(N)=O)[C@@H](OC)/C=C\C=C(/C)C(=O)NC(=CC1=O)C2=O | 0.174 ± 0.0095 | 0.215 ± 0.021 | 0.413 ± 0.042 | 1.63 ± 0.15 | 3.81 ± 0.34 | 3.4 ± 0.71 | 0.493 (inactive)
CS(=O)(=O)O.Cc1ccc(NC(=O)c2ccc(CN3CCN(C)CC3)cc2)cc1Nc1nccc(-c2cccnc2)n1 | 0.119 ± 0.03 | 1.27 ± 0.28 | 1.89 ± 0.17 | 0.201 ± 0.0064 | 0.97 ± 0.18 | 1.75 ± 0.3 | 0.957 (active)
O=C(CCc1ccc(O)cc1)c1c(O)cc(O)cc1O | 1.06 ± 0.2 | 1.07 ± 0.085 | 1.13 ± 0.088 | 0.768 ± 0.038 | 1.03 ± 0.12 | 1.23 ± 0.15 | 0.998 (active)
Cl.OC(CC#CCN1CCCC1)(c1ccccc1)c1ccccc1 | 0.726 ± 0.13 | 1.08 ± 0.086 | 0.967 ± 0.074 | 0.748 ± 0.019 | 1.28 ± 0.15 | 1.42 ± 0.17 | 0.597 (inactive)
Cc1cc(C)c2c(c1)[C@@H](N(Cc1cc(C(F)(F)F)cc(C(F)(F)F)c1)c1nnn(C)n1)CCCN2C[C@H]1CC[C@H](C(=O)O)CC1 | 0.717 ± 0.054 | 0.861 ± 0.097 | 1.08 ± 0.036 | 0.985 ± 0.058 | 0.955 ± 0.033 | 1.09 ± 0.14 | 1.01 (active)
